Laboratory results from PubChem BioAssay (NCI).
Compounds without any hit were thinned out: in the full panel of roughly 79,000, 15% have a hit. The source made the active and inactive calls. No stated cut-off is given here; in the data, active means growth inhibition above about 70%; inactive means the rest.

Legend:
[1] = NCI Yeast Anticancer Drug Screen. Data for the rad52 strain (AID 147);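 further: 0% = growth of vehicle-treated control cultures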; conditions: S. cerevisiae rad52 mutant growth inhibition, active compounds read high
In short: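 Vehicle-treated cultures served as the reference for growth inhibition of compound-exposed yeast bearing a DNA repair mutation.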

[2] = NCI Yeast Anticancer Drug Screen. Data for the wt1 strain (AID 149);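 further: 0% = growth of vehicle-treated wt1 cultures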; conditions: S. cerevisiae wt1 strain (SPY 50644) growth inhibition, active compounds read high
In short: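 Measured: growth of wt1 yeast under compound versus vehicle treatment, reported as inhibition.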

[3] = NCI Yeast Anticancer Drug Screen. Data for the rad50EPP+ strain (AID 151);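 further: 0% = growth of vehicle-treated control cultures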; conditions: S. cerevisiae rad50 mutant strain, active compounds read high
In short: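 In this screen, rad50EPP+ yeast were exposed to compounds. Growth inhibition was scored against vehicle-treated controls.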

[4] = NCI Yeast Anticancer Drug Screen. Data for the mgt1 strain (AID 153); conditions: S. cerevisiae mgt1 mutant growth inhibition, active compounds read high
In short: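 mgt1 strain exposed; growth vs vehicle control recorded as inhibition.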

[5] = NCI Yeast Anticancer Drug Screen. Data for the rad50 strain (AID 155);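 further: 0% = growth of vehicle-only cultures of the same strain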; conditions: S. cerevisiae rad50 strain growth inhibition, active compounds read high
In short: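 Growth of the mutant yeast was measured after compound exposure and referenced to vehicle-treated cultures.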

[6] = NCI Yeast Anticancer Drug Screen. Data for the mec2-1 strain (AID 157); conditions: S. cerevisiae mec2-1 strain, active compounds read high
In short: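 Vehicle-treated cultures served as reference for growth inhibition of compound-exposed mec2-1 yeast.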

[7] = NCI Yeast Anticancer Drug Screen. Data for the sgs1 mgt1 strain (AID 161);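 further: 0% = growth of cultures given vehicle only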; conditions: S. cerevisiae sgs1 mgt1 strain, active compounds read high
In short: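 Test agents were incubated with a DNA-repair-mutant yeast strain. Growth was then read and compared against vehicle-treated controls.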

[8] = NCI Yeast Anticancer Drug Screen. Data for the CLN2oe strain (AID 163);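 further: 0% = growth of vehicle-only control cultures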; conditions: S. cerevisiae CLN2oe strain, active compounds read high
In short: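 Inhibition relative to vehicle-treated yeast is reported. Cells: strain with genetic alteration in cell-cycle control, grown with compound.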

[9] = NCI Yeast Anticancer Drug Screen. Data for the cln2 rad14 strain (AID 165);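 further: 0% = growth equal to vehicle treated cultures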; conditions: S. cerevisiae cln2 rad14 strain, active compounds read high
In short: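 Each compound was tested on cln2 rad14 yeast. Inhibition of growth was calculated against vehicle-exposed controls.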

[10] = NCI Yeast Anticancer Drug Screen. Data for the bub3 strain (AID 167); conditions: S. cerevisiae bub3 mutant strain, active compounds read high
In short: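 Whole-cell yeast assay. The mutant strain was incubated with compounds, and growth inhibition was determined by comparison with vehicle-treated cells.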

[11] = NCI Yeast Anticancer Drug Screen. Data for the wt2 strain (AID 169);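 further: 0% = growth of vehicle-treated yeast cultures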; conditions: S. cerevisiae wt2 strain growth inhibition, active compounds read high
In short: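 Inhibition of yeast growth was determined after compound treatment, normalised to controls receiving only vehicle.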

[12] = NCI Yeast Anticancer Drug Screen. Data for the mlh1 strain (AID 171);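 further: 0% = growth of vehicle-treated control cultures of the same strain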; conditions: S. cerevisiae mlh1 strain growth inhibition, active compounds read high
In short: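 Vehicle-normalised growth inhibition of a repair- or checkpoint-altered yeast strain following compound treatment.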

[13] = NCI Yeast Anticancer Drug Screen. Data for the sgs1 strain (AID 173);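 further: 0% = growth of vehicle-only control cultures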; conditions: S. cerevisiae sgs1 mutant, active compounds read high
In short: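 Screen format: yeast with repair or checkpoint alterations, compound exposure, growth read relative to vehicle.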

[14] = NCI Yeast Anticancer Drug Screen. Data for the mlh1 rad18 strain (AID 175); conditions: S. cerevisiae mlh1 rad18 strain growth inhibition, active compounds read high
In short: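 Vehicle-treated cultures served as the reference for growth inhibition in a yeast strain carrying DNA damage repair alterations exposed to each compound.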

[15] = NCI Yeast Anticancer Drug Screen. Data for the rad18 strain (AID 177); conditions: S. cerevisiae rad18 mutant growth inhibition, active compounds read high
In short: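 Test articles were incubated with altered yeast defective in DNA damage repair. Results are given as inhibition of growth versus vehicle.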

[16] = at 5.0 µM (retest, dose inferred, filed as 0.5)
[17] = at 50.0 µM (retest, dose inferred, filed as 5.0)

Measured: growth inhibition

O=C([O][Sn]([O]C(=O)c1ccccc1)([c]1ccccc1)[c]1ccccc1)c1ccccc1
active: [1]; at 100.0 µM 81% | [2]; at 100.0 µM 78% | [4]; at 100.0 µM 86% | [5]; at 100.0 µM 88% | [6]; at 50.0 µM 76.8% | [6]; at 100.0 µM 87% | [7]; [17] 73% | [9]; [17] 77% | [10]; [17] 87% | [10]; at 100.0 µM 83% | [11]; at 33.0 µM 81% | [11]; at 100.0 µM 97% | [12]; at 100.0 µM 86% | [13]; at 100.0 µM 84% | [14]; [17] 76% | [15]; at 100.0 µM 88%
inactive: [1]; at 1.2 µM 23% | [1]; at 3.7 µM 21% | [1]; at 11.0 µM 22% | [1]; at 33.0 µM 46% | [2]; at 1.2 µM 0% | [2]; at 3.7 µM 4% | [2]; at 11.0 µM -4% | [2]; at 33.0 µM 9% | [3]; at 1.2 µM 30% | [3]; at 3.7 µM 18% | [3]; at 11.0 µM 24% | [3]; at 33.0 µM 21% | [3]; at 100.0 µM 18% | [4]; at 1.2 µM 1% | [4]; at 3.7 µM 14% | [4]; at 11.0 µM 20% | [4]; at 33.0 µM 43% | [5]; at 1.2 µM 20% | [5]; at 3.7 µM 30% | [5]; [16] 4% | [5]; at 11.0 µM 27% | [5]; at 33.0 µM 40% | [5]; [17] 26% | [5]; at 50.0 µM 68.5% | [6]; at 1.2 µM 21% | [6]; at 3.7 µM 16% | [6]; [16] 12% | [6]; at 11.0 µM 16% | [6]; at 33.0 µM 37% | [6]; [17] 52% | [7]; [16] -11% | [7]; at 50.0 µM 56.4% | [8]; at 1.2 µM 15% | [8]; at 3.7 µM 16% | [8]; at 11.0 µM 10% | [8]; at 33.0 µM 23% | [8]; at 100.0 µM 57% | [9]; [16] -1% | [9]; at 50.0 µM 60% | [10]; at 1.2 µM 8% | [10]; at 3.7 µM 2% | [10]; [16] -14% | [10]; at 11.0 µM 10% | [10]; at 33.0 µM 30% | [10]; at 50.0 µM 58.5% | [11]; at 1.2 µM 8% | [11]; at 3.7 µM 1% | [11]; at 11.0 µM 20% | [12]; at 1.2 µM 1% | [12]; at 3.7 µM 14% | [12]; at 11.0 µM 20% | [12]; at 33.0 µM 43% | [13]; at 1.2 µM 28% | [13]; at 3.7 µM 26% | [13]; at 11.0 µM 30% | [13]; at 33.0 µM 45% | [14]; [16] 11% | [14]; at 50.0 µM 50.1% | [15]; at 1.2 µM 0% | [15]; at 3.7 µM -4% | [15]; at 11.0 µM -2% | [15]; at 33.0 µM 43%
